What all share (assay): DAPPL (digital affinity profiling via proximity ligation, sequencing); 10 mM Tris-HCl pH 7.5, 50 mM NaCl, 1 mM DTT, 4% glycerol, room temperature, 30 min; GST-TFs on glutathione beads, 16-mer random dsDNA library, 0.1% formaldehyde crosslink after washing; high values mean tight binding
Test [1] has as its target T1, FEV (Homo sapiens, UniProt Q99581 1-238).
T1 sequence: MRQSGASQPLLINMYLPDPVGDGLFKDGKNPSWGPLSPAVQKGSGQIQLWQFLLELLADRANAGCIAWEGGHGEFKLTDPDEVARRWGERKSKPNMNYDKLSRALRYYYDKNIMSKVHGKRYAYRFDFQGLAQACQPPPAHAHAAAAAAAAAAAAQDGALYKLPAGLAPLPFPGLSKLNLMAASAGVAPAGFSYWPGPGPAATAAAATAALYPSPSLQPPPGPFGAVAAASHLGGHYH
Conditions: protein: recombinant; tags: N-terminal GST; dsDNA, one strand shown. The procedure, abridged: (§1)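 Binding signal is each hexamer's read frequency for a factor divided by its frequency in the tag-only sample. The factors were GST-fused human transcription factors from yeast, captured on glutathione beads, DNA-barcoded and pooled with that sample. Pools were incubated with 200 nmole of a random double-stranded 16-mer DNA library in Tris/NaCl/DTT/glycerol buffer at room temperature for 30 min, then washed, crosslinked with 0.1% formaldehyde, proximity-ligated with BsaI/T4 ligase (1 h, 37 °C), PCR-amplified and sequenced on an Illumina NextSeq500.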

Test [2] addresses ETV5 (Homo sapiens, UniProt P41161 1-510). The settings on record: protein: recombinant; tags: N-terminal GST; dsDNA, one strand shown. The procedure, abridged: as §1
In test [3] the target is HSF1 (Homo sapiens, UniProt Q00613 1-529). Conditions: protein: recombinant; tags: N-terminal GST; chain copies: 3; dsDNA, one strand shown. The procedure, abridged:
as §1

Test [4] has as its target T2, SPIC (Homo sapiens, UniProt Q8N5J4 1-248).
T2 sequence: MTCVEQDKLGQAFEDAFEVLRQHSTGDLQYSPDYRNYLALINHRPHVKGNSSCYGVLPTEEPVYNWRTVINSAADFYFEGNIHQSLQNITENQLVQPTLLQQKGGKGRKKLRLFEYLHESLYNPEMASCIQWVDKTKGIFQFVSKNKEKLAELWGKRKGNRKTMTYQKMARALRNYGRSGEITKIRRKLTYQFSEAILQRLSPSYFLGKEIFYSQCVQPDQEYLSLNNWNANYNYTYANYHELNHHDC
The settings on record: protein: recombinant; tags: N-terminal GST; dsDNA, one strand shown. The procedure, abridged:
as §1

The target of test [5] is ELF4 (Homo sapiens, UniProt Q99607 1-663). The settings on record: protein: recombinant; tags: N-terminal GST; dsDNA, one strand shown. The procedure, abridged:
as §1

In test [6] the target is T3, ELK4 (Homo sapiens, UniProt P28324-2 1-405).
T3 sequence: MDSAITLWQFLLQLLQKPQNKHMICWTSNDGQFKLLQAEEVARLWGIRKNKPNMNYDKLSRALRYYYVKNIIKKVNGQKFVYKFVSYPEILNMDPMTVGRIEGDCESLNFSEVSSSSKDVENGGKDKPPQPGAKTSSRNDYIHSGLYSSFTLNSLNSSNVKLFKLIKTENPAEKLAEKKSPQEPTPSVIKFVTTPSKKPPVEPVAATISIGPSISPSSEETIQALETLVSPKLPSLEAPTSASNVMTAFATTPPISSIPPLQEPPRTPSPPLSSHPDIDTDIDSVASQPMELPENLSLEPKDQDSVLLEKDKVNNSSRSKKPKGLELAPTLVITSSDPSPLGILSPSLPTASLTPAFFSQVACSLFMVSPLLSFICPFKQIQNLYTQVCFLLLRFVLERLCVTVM
The settings on record: protein: recombinant; tags: N-terminal GST; dsDNA, one strand shown. The procedure, abridged:
as §1

In test [7] the target is T4, ETV2 (Homo sapiens, UniProt O00321 1-342).
T4 sequence: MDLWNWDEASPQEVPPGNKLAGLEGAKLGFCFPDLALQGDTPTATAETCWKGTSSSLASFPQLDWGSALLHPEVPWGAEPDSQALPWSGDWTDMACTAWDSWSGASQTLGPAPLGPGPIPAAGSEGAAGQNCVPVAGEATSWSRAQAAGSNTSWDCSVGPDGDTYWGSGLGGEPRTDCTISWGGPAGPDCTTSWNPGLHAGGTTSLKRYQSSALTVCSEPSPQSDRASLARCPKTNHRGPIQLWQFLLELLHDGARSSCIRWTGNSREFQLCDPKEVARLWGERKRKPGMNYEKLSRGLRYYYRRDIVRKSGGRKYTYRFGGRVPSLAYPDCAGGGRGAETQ
Conditions: protein: recombinant; tags: N-terminal GST; dsDNA, one strand shown. The procedure, abridged: as §1

Test [8] addresses T5, ELF3 (Homo sapiens, UniProt P78545 1-371).
T5 sequence: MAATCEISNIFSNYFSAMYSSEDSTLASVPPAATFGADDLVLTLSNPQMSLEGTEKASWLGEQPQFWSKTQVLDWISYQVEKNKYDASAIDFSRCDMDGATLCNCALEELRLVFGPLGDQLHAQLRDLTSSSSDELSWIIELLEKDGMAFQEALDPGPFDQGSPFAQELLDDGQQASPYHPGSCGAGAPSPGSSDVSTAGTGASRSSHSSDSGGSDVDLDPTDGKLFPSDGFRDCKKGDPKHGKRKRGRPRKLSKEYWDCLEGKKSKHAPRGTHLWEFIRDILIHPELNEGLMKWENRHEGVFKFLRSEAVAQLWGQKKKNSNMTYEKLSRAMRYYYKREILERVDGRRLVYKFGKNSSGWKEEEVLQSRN
The settings on record: protein: recombinant; tags: N-terminal GST; dsDNA, one strand shown. The procedure, abridged: as §1

Test [9] concerns the target CRX (Homo sapiens, UniProt O43186 1-299). Conditions: protein: recombinant; tags: N-terminal GST; dsDNA, one strand shown. The procedure, abridged:
as §1

In test [10] the target is ETV1 (Homo sapiens, UniProt P50549 1-477). Conditions: protein: recombinant; tags: N-terminal GST; dsDNA, one strand shown. The procedure, abridged: as §1
Sequence of ETV1 (P50549 whole entry): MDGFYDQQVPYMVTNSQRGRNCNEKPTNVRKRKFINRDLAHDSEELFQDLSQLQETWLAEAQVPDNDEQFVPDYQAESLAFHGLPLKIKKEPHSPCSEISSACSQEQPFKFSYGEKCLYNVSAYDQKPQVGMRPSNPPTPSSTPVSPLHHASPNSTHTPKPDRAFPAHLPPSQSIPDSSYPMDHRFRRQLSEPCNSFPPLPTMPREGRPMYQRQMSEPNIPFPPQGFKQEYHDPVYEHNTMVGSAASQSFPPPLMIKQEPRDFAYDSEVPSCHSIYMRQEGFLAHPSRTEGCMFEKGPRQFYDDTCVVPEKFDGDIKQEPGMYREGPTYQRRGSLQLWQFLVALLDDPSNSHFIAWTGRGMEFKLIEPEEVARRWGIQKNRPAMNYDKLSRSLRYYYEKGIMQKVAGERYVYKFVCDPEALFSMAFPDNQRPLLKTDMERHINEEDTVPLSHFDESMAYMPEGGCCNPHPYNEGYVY
The target of test [11] is T6, ERF (Homo sapiens, UniProt P50548 1-548).
T6 sequence: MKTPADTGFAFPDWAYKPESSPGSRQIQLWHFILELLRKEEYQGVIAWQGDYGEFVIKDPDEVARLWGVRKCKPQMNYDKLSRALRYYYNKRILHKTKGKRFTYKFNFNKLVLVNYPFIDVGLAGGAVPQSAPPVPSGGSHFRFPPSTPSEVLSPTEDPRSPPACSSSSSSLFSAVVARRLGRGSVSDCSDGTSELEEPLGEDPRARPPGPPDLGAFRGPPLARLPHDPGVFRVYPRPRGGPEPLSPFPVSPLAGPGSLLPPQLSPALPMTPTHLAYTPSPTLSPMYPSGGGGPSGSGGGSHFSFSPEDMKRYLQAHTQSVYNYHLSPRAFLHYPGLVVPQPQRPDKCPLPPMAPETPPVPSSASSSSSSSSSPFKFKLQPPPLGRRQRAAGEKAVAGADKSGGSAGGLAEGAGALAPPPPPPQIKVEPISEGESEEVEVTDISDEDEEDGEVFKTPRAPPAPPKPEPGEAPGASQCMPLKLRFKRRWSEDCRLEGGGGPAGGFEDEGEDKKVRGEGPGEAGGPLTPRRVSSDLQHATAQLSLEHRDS
The settings on record: protein: recombinant; tags: N-terminal GST; dsDNA, one strand shown. The procedure, abridged:
as §1

Test [12] deals with T7, ETV3L (Homo sapiens, UniProt Q6ZN32 1-361).
T7 sequence: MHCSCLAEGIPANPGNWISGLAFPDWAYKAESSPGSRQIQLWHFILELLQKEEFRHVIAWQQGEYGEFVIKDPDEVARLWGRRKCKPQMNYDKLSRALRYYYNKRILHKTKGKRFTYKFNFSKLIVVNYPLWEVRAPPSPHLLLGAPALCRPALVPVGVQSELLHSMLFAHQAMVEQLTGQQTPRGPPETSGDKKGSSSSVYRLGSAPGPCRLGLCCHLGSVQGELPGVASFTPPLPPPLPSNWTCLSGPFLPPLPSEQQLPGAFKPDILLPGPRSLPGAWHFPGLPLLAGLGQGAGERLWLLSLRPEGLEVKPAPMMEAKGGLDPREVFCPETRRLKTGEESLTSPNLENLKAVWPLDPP
Conditions: protein: recombinant; tags: N-terminal GST; dsDNA, one strand shown. The procedure, abridged: as §1

The target of test [13] is T8, ETS2 (Homo sapiens, UniProt P15036 1-469).
T8 sequence: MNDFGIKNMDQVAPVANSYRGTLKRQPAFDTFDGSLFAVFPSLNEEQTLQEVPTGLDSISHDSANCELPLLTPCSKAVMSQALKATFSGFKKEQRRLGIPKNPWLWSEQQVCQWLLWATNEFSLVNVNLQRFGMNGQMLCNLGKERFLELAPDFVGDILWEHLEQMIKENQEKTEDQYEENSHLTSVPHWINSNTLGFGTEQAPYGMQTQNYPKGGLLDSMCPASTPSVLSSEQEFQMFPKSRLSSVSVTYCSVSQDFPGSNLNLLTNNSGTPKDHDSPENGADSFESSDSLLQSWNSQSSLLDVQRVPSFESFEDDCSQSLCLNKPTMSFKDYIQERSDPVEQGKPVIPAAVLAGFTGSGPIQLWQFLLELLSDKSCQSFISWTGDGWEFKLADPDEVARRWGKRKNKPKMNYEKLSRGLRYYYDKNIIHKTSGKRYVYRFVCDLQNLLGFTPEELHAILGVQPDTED
The settings on record: protein: recombinant; tags: N-terminal GST; dsDNA, one strand shown. The procedure, abridged:
as §1

Test [14] concerns the target T9, SPDEF (Homo sapiens, UniProt O95238 1-335).
T9 sequence: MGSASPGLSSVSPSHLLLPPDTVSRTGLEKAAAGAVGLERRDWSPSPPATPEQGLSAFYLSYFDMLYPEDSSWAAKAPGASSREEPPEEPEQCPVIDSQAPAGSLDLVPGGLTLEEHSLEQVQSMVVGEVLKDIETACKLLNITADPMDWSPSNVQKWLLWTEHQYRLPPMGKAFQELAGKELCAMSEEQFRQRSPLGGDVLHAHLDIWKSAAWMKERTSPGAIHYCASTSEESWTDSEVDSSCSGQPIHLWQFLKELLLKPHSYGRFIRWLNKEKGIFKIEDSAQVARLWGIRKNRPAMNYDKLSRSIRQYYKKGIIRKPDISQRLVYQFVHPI
Conditions: protein: recombinant; tags: N-terminal GST; dsDNA, one strand shown. The procedure, abridged: as §1

The target in test [15] is T10, ETV7 (Homo sapiens, UniProt Q9Y603 1-341).
T10 sequence: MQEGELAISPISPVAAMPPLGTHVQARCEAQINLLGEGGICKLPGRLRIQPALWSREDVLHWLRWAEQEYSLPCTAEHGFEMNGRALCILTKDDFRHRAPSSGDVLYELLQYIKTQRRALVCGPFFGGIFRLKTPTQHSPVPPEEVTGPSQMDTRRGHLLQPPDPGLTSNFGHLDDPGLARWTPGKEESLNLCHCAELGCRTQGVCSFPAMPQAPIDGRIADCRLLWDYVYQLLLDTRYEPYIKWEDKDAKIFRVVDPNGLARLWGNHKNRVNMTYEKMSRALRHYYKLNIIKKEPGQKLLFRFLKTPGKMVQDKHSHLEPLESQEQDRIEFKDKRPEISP
Conditions: protein: recombinant; tags: N-terminal GST; dsDNA, one strand shown. The procedure, abridged:
as §1

Test [16] concerns the target T11, ELF5 (Homo sapiens, UniProt Q9UKW6-2 1-255).
T11 sequence: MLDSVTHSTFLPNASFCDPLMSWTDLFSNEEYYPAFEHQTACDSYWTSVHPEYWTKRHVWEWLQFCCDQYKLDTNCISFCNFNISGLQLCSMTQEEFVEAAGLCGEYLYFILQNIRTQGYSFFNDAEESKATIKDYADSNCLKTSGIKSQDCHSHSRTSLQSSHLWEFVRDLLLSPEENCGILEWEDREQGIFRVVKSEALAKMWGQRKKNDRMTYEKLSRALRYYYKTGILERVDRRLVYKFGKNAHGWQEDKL
Conditions: protein: recombinant; tags: N-terminal GST; dsDNA, one strand shown. The procedure, abridged: as §1

Test [17] addresses T12, ETV3 (Homo sapiens, UniProt P41162-2 1-143).
T12 sequence: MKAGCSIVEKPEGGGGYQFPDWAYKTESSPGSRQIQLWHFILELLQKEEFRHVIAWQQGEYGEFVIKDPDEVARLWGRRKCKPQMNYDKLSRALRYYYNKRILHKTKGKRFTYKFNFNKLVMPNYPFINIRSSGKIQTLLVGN
Conditions: protein: recombinant; tags: N-terminal GST; dsDNA, one strand shown. The procedure, abridged:
as §1

Test [18] concerns the target ETV6 (Homo sapiens, UniProt P41212 1-452). The settings on record: protein: recombinant; tags: N-terminal GST; dsDNA, one strand shown. The procedure, abridged:
as §1

Sequence of CRX (O43186 whole entry): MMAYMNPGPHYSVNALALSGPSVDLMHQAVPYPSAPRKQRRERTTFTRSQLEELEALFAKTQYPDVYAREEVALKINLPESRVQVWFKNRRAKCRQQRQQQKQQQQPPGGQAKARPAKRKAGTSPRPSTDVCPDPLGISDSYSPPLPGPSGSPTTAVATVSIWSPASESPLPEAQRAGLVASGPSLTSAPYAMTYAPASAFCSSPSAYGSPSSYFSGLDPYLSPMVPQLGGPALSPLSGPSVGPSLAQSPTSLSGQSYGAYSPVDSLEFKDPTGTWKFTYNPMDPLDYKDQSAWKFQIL
Sequence of ETV5 (P41161 whole entry): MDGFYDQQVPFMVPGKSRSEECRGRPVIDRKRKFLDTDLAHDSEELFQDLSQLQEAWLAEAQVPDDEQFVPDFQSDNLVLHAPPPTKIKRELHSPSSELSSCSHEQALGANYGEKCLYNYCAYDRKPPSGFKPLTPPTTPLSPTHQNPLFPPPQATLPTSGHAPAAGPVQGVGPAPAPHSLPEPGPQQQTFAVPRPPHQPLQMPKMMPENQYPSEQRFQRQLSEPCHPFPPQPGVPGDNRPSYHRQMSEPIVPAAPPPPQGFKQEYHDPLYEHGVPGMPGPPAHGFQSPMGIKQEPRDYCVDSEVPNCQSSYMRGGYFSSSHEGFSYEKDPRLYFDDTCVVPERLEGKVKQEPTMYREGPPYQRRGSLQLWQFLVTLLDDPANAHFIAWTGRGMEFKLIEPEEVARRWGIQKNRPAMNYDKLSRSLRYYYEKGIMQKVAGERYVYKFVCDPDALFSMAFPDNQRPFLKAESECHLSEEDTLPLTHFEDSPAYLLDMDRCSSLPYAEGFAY
Sequence of ELF4 (Q99607 whole entry): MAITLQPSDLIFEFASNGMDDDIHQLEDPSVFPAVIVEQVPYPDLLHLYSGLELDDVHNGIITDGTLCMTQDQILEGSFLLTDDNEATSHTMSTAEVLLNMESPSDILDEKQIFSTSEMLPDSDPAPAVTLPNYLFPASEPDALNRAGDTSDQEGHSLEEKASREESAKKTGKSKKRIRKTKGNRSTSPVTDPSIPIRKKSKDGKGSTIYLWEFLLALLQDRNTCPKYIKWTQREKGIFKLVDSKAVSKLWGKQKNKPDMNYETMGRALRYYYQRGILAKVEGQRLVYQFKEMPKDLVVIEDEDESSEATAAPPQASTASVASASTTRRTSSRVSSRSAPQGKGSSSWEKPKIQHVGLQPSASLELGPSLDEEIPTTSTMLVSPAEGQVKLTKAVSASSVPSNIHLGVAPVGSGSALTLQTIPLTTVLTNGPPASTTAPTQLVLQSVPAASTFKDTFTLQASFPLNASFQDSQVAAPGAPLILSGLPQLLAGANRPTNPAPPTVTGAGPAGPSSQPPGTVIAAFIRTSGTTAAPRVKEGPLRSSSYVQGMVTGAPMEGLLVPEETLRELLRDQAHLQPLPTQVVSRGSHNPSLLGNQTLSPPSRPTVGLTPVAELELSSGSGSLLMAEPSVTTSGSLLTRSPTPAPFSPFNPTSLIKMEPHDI
Sequence of HSF1 (Q00613 whole entry): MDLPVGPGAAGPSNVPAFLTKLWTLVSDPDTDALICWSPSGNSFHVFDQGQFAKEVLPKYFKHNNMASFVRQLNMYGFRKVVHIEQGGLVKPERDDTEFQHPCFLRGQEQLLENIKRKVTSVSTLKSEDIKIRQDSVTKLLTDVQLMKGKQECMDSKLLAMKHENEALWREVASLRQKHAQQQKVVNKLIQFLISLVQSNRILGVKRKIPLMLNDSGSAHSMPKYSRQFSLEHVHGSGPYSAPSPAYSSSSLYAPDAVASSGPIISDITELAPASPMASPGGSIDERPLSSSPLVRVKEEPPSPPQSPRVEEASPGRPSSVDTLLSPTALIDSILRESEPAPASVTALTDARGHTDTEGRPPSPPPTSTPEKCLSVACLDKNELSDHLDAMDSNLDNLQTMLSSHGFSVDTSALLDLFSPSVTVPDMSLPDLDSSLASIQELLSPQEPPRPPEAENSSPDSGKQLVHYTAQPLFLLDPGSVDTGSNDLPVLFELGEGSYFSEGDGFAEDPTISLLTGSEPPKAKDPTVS
Sequence of ETV6 (P41212 whole entry): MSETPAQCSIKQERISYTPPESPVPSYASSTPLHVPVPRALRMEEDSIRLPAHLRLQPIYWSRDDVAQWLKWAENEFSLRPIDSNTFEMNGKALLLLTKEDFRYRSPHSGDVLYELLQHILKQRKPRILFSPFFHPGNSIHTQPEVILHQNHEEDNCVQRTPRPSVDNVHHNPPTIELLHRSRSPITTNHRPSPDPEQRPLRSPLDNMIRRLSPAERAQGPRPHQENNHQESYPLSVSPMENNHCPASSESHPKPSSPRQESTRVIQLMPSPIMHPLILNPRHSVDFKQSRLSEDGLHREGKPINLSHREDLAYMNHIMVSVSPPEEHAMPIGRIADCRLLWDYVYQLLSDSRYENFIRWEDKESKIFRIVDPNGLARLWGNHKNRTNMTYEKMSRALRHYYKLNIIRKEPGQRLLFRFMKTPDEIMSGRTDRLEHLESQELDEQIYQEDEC

For the sequence CCGGAT, the binding signal was 7.2 fold enrichment (6-mer frequency, TF over GST control) in test [1]; 3.55 fold enrichment (6-mer frequency, TF over GST control) in test [2]; 1.63 fold enrichment (6-mer frequency, TF over GST control) in test [3]; 2.66 fold enrichment (6-mer frequency, TF over GST control) in test [4]; 2.75 fold enrichment (6-mer frequency, TF over GST control) in test [5]; 2.74 fold enrichment (6-mer frequency, TF over GST control) in test [6]. The binding signal was 2.89 fold enrichment (6-mer frequency, TF over GST control) in [7]; 3.19 fold enrichment (6-mer frequency, TF over GST control) in test [8]; 2.03 fold enrichment (6-mer frequency, TF over GST control) in [9]; 3.5 fold enrichment (6-mer frequency, TF over GST control) in [10]; 2.87 fold enrichment (6-mer frequency, TF over GST control) in test [11]; 3.03 fold enrichment (6-mer frequency, TF over GST control) in test [12]. The binding signal is 3.38 fold enrichment (6-mer frequency, TF over GST control) in test [13]; 6.71 fold enrichment (6-mer frequency, TF over GST control) in test [14]; 2.7 fold enrichment (6-mer frequency, TF over GST control) in [15]; 3.7 fold enrichment (6-mer frequency, TF over GST control) in test [16]; 3.64 fold enrichment (6-mer frequency, TF over GST control) in test [17]; 3.06 fold enrichment (6-mer frequency, TF over GST control) in test [18].

Values taken from PMC7862700, “An all-to-all approach to the identification of sequence-specific readers for epigenetic DNA modifications on cytosine”.
